Assay results from PubChem BioAssay (NCATS).
Results filed as inconclusive are left out. The source made the active and inactive calls. Calls come from the whole dose curve; as a rule, active = well fitted cell-killing curve with a large enough effect; inconclusive = small, poorly fitted or top-dose-only effect, or effect the other way; inactive = flat fitted curve, though single readings scatter.

Assays:
Assay in all cases: Primary qHTS to identify gynecologic anti-cancer compounds using libraries of approved drugs and bioactive compounds (AID 1345084); note: nearly all actives have a fitted effect of over 55% in size
C33A = details: Gynecologic cancer cell panel viability, ATPlite luminescence, 48 h; series mostly up to 57.5 µM
How it was run: (§1)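 In this quantitative HTS, cell killing is estimated from loss of ATP-dependent luciferase light. Cells see five compound concentrations over a 48 h exposure.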

CASKI = details: Gynecologic cancer cell panel viability, ATPlite luminescence, 48 h; series mostly up to 57.5 µM
How it was run: as §1

Es-2 = details: Gynecologic cancer cell panel viability, ATPlite luminescence, 48 h; series mostly up to 57.5 µM
How it was run: as §1

HeLa = details: Gynecologic cancer cell panel viability, ATPlite luminescence, 48 h; series mostly up to 57.5 µM
How it was run: as §1

Hek293T = details: Gynecologic cancer cell panel viability, ATPlite luminescence, 48 h, control line for the selectivity index; series mostly up to 57.5 µM
How it was run: as §1

JEG-3 = details: Gynecologic cancer cell panel viability, ATPlite luminescence, 48 h; series mostly up to 57.5 µM
How it was run: as §1

OV90 = details: Gynecologic cancer cell panel viability, ATPlite luminescence, 48 h; series mostly up to 57.5 µM
How it was run: as §1
% is set by controls: 0 for no effect and ±100 for the full control effect.

COc1cc2c(c(OC)c1CC=C(C)C)C[C@H](c1ccc(O)c(CC=C(C)C)c1O)CO2
inactive: Potency (C33A) | Potency (CASKI) | Potency (Es-2) | Potency (HeLa) | Potency (Hek293T) | Potency (JEG-3) | Potency (OV90)

CC(C)[C@@H](c1ccc(C(F)(F)F)cc1CN(Cc1cc(C(F)(F)F)cc(C(F)(F)F)c1)c1nnn(C)n1)N1CCC(C(=O)O)CC1
inactive: Potency (C33A) | Potency (CASKI) | Potency (Es-2) | Potency (HeLa) | Potency (Hek293T) | Potency (JEG-3) | Potency (OV90)

NS(=O)(=O)c1ccc(N2N=C(c3ccccc3)CC2c2ccccc2)cc1 (stereo not given)
inactive: Potency (C33A) | Potency (CASKI) | Potency (Es-2) | Potency (HeLa) | Potency (Hek293T) | Potency (JEG-3) | Potency (OV90)

O=c1[nH]c2cccc(N3CCN(Cc4ccc(-c5ccccc5)cc4)CC3)c2o1
inactive: Potency (C33A) | Potency (CASKI) | Potency (Es-2) | Potency (HeLa) | Potency (Hek293T) | Potency (JEG-3) | Potency (OV90)

CC(=O)OC(C)(C)/C=C/C(=O)[C@](C)(O)[C@H]1C(O)C[C@@]2(C)[C@@H]3CC=C4[C@@H](C=C(O[C@@H]5O[C@H](CO)[C@@H](O)[C@H](O)[C@H]5O)C(=O)C4(C)C)[C@]3(C)C(=O)C[C@]12C (stereo not given in full)
inactive: Potency (C33A) | Potency (CASKI) | Potency (Es-2) | Potency (HeLa) | Potency (Hek293T) | Potency (JEG-3) | Potency (OV90)

CC1OC(OC2C(O)COC(O[C@@H]3[C@@H](O)[C@@H](O)[C@H](OC4C(OC(=O)[C@]56CCC(C)(C)CC5C5=CCC7[C@@]8(C)C[C@H](O)[C@H](OC9OC(CO)C(O)C(O)C9O)[C@@](C)(CO)C8[C@H](O)C[C@@]7(C)[C@]5(C)CC6)OCC(O)C4O)O[C@H]3C)C2O)C(O)C(O)C1O (stereo not given in full)
inactive: activity change, negative = cytotoxicity (C33A) -9.28% [at 6.55 µM] | activity change, negative = cytotoxicity (CASKI) 20% [at 6.55 µM] | activity change, negative = cytotoxicity (Es-2) -27.5% [at 6.55 µM] | activity change, negative = cytotoxicity (HeLa) -4.81% [at 6.55 µM] | activity change, negative = cytotoxicity (Hek293T) -17.3% [at 6.55 µM] | activity change, negative = cytotoxicity (JEG-3) -13.2% [at 6.55 µM] | activity change, negative = cytotoxicity (OV90) 13.1% [at 6.55 µM]

CC1=CC2/C=C(\C)CCC3OC(C)(C)OC3CCC(=O)C23C(=O)NC(CC(C)C)C3C1C (stereo not given)
inactive: Potency (C33A) | Potency (CASKI) | Potency (Es-2) | Potency (HeLa) | Potency (Hek293T) | Potency (JEG-3) | Potency (OV90)

Cc1ccc(NC(=O)N2CCN(c3nc(N)nc4sc(-c5cccnc5)nc34)CC2)cc1
inactive: Potency (C33A) | Potency (CASKI) | Potency (Es-2) | Potency (HeLa) | Potency (Hek293T) | Potency (JEG-3) | Potency (OV90)

Cc1cc(C)c(-n2cc(C)c3c(Cl)nc(C)nc32)c(C)c1
inactive: Potency (C33A) | Potency (CASKI) | Potency (Es-2) | Potency (HeLa) | Potency (Hek293T) | Potency (JEG-3) | Potency (OV90)

COc1ccc(C(=O)Nc2c(Cl)cncc2Cl)cc1OC1CCCC1
inactive: Potency (C33A) | Potency (CASKI) | Potency (Es-2) | Potency (HeLa) | Potency (Hek293T) | Potency (JEG-3) | Potency (OV90)

CC(=O)OC1CC2(C)C(CCC(C)C23Cc2c(O)cc(CO)c(C=O)c2O3)C(C)(C)C1O (stereo not given)
inactive: Potency (C33A) | Potency (CASKI) | Potency (Es-2) | Potency (HeLa) | Potency (Hek293T) | Potency (JEG-3) | Potency (OV90)

O=c1nc(-c2ccccn2)sc2ccccc12
inactive: Potency (C33A) | Potency (CASKI) | Potency (Es-2) | Potency (HeLa) | Potency (Hek293T) | Potency (JEG-3) | Potency (OV90)

CC(C)CCNc1ncccc1C(=O)N1CCN(Cc2ccccc2)CC1
inactive: Potency (C33A) | Potency (CASKI) | Potency (Es-2) | Potency (HeLa) | Potency (Hek293T) | Potency (JEG-3) | Potency (OV90)

O=C(Nc1cccnn1)N1CCN(c2nccc(-c3ccc(F)c(F)c3)n2)CC1
inactive: Potency (C33A) | Potency (CASKI) | Potency (Es-2) | Potency (HeLa) | Potency (Hek293T) | Potency (JEG-3) | Potency (OV90)

CC(C)(C)[C@H](NC(=O)c1ccc(N)c(Cl)c1)C(=O)N1CCC[C@H]1C(=O)N[C@H](C#N)CC(=O)O
inactive: Potency (C33A) | Potency (CASKI) | Potency (Es-2) | Potency (HeLa) | Potency (Hek293T) | Potency (JEG-3) | Potency (OV90)

CC(C)NC(=O)N1CC[C@H](N=C2Nc3cc(F)ccc3N(CC(F)F)c3ccc(Cl)cc32)C1
inactive: activity change, negative = cytotoxicity (C33A) 7.02% [at 11.6 µM] | activity change, negative = cytotoxicity (CASKI) -4.9% [at 11.6 µM] | activity change, negative = cytotoxicity (Es-2) 5.14% [at 11.6 µM] | activity change, negative = cytotoxicity (HeLa) -4.91% [at 11.6 µM] | activity change, negative = cytotoxicity (Hek293T) 1.3% [at 11.6 µM] | activity change, negative = cytotoxicity (JEG-3) 13.8% [at 11.6 µM] | activity change, negative = cytotoxicity (OV90) 1.89% [at 11.6 µM]

CN(C)CCn1cc(-c2ccc(F)cc2)c(-n2cccc2)n1
inactive: Potency (C33A) | Potency (CASKI) | Potency (Es-2) | Potency (HeLa) | Potency (Hek293T) | Potency (JEG-3) | Potency (OV90)

COc1ccc(C(=O)O[C@H]2C=COC=C3C=C4C(=O)N(C)C(=S)C(=O)N4[C@@H]32)cc1Oc1cc(C=O)ccc1O
inactive: Potency (C33A) | Potency (CASKI) | Potency (Es-2) | Potency (HeLa) | Potency (Hek293T) | Potency (JEG-3) | Potency (OV90)

C=CC(C)(O)CC[C@@H]1[C@@]2(C)CCCC(C)(C)C2CC[C@@]1(C)O (stereo not given in full)
inactive: Potency (C33A) | Potency (CASKI) | Potency (Es-2) | Potency (HeLa) | Potency (Hek293T) | Potency (JEG-3) | Potency (OV90)

CC(=O)N[C@H]1[C@H](O[C@H]2CC[C@@]3(C)C(CC[C@]4(C)C3CC=C3C5CC(C)(C)CC[C@]5(C(=O)O)C(O)C[C@]34C)C2(C)C)O[C@H](CO[C@@H]2O[C@H](C)[C@H](O)[C@H](O)[C@H]2O[C@@H]2OC[C@@H](O)[C@H](O)[C@H]2O)[C@@H](O)[C@@H]1O (stereo not given in full)
inactive: activity change, negative = cytotoxicity (C33A) 3.31% [at 11.6 µM] | activity change, negative = cytotoxicity (CASKI) 25.2% [at 11.6 µM] | activity change, negative = cytotoxicity (Es-2) 3.97% [at 11.6 µM] | activity change, negative = cytotoxicity (HeLa) 4.55% [at 11.6 µM] | activity change, negative = cytotoxicity (Hek293T) -2.18% [at 11.6 µM] | activity change, negative = cytotoxicity (JEG-3) -18.9% [at 11.6 µM] | activity change, negative = cytotoxicity (OV90) 7.05% [at 11.6 µM]
